# The list is not random: actives were taken first. Their share in the collection is about 4.8%.
# DAX1 inh-1 – DAX1 (NR0B1) inhibitors on StAR promoter, primary screen, cell-based, luminescence, SF-1 (NR5A1), full-length DAX-1 | HEK293T StAR-luciferase reporter, SF-1/DAX-1 repression relief | inhibition, % at 6.8 µM | actives 1.1% (n = 370,000);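 active = inhibition above the mean over all tested compounds plus 3 SD, cut at about 3.6% in these data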;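 also: 0% = DAX-1 cells with DMSO and 100% = cells lacking DAX-1 with DMSO; higher inhibition means more luminescence from relief of DAX-1 repression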
# SMARCA2 activ – SMARCA2 (BRM) function activators, primary screen, cell-based, luminescence, high throughput. actives 1% (n = 370,000). MG213 cells, MMTV-luciferase reporter, dexamethasone, overnight. activation, % at 9.1 µM. AID 652017, 2013; in the data active = activation above about 7.8%;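 also: 0% = vehicle wells and 100% = reference activator wells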
# ssDAF-12 act – S. stercoralis DAF-12 nuclear receptor activators, primary screen, cell-based, luminescence, HEK293, GRIP1 co-expression, lit1-tk-luc; HEK293 ssDAF-12/GRIP1 lit1-tk-luc reporter; % of 3 µM dafachronic acid response; actives 1% (n = 370,000); AID 652126, 2013; Nuclear hormone receptor DAF-12 (Strongyloides stercoralis); activation, % at 6.8 µM;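 active = activation above the mean over all tested compounds plus 3 SD, cut at about 0.9% in these data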;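 also: 0% = DMSO-only wells and 100% = 3 µM delta7-dafachronic acid wells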
# hcDAF12 agonist – H. contortus DAF-12 nuclear receptor activators, primary screen, cell-based, luminescence, HEK293, lit1-tk-luc reporter | activation, % at 6.8 µM | HEK293 hcDAF-12 lit1-tk-luc reporter; 0% DMSO, 100% Δ7-dafachronic acid | actives 1.4% (n = 370,000) | AID 652067, 2013;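 active = activation above the mean of all tested compounds plus 3 SD, cut at about 5.5% in these data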;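 also: 100% = response to 3 µM Δ7-dafachronic acid high control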
# hgDAF-12 ag – H. glycines DAF-12 receptor agonists, primary screen, cell-based, luminescence, HEK293, GAL4 fusion, UAS-luciferase | AID 687014, 2013 | activation, % at 6.8 µM | Nuclear hormone receptor DAF-12 (Heterodera glycines), GAL4 fusion | actives 1.8% (n = 370,000) | HEK293 GAL4-hgDAF12 UAS-luciferase reporter, agonist luminescence; normalized to butyrate control;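 active = activation above a cutoff set at the mean of all screened compounds plus 3 SD, cut at about 10% in these data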;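 also: 0% = DMSO wells and 100% = sodium butyrate wells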
# DAX1 inh-2 – DAX1 (NR0B1) inhibitors, primary screen, cell-based, HEK293, Gal4-DAX1, luciferase luminescence; Nuclear receptor subfamily 0 group B member 1 (Homo sapiens), P51843; HEK293 Gal4-DAX1 luciferase reporter; inhibition, % at 6.75 µM; actives 0.99% (n = 340,000); AID 504766, 2011;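 active = inhibition above the mean over all tested compounds plus 3 SD, cut at about 4.2% in these data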;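 also: 0% = DAX1-transfected cells with DMSO and 100% = empty-vector control cells with DMSO; inhibition shows as a rise in luminescence from relieved DAX1 repression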
# Target sequence (P51843 207-470 limits assumed): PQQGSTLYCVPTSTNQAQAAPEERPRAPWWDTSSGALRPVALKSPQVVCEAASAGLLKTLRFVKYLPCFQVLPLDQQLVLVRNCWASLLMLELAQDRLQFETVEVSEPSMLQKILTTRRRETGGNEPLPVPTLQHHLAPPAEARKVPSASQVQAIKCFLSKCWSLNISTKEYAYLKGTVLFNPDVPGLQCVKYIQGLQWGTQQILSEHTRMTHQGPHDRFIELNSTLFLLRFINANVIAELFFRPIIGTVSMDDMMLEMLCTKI
# hgDAF12 ag – H. glycines DAF-12 receptor agonists, confirmation, cell-based, luminescence, HEK293, GAL4-LBD fusion. shares compounds with hgDAF-12 ag. HEK293 GAL4-hgDAF12 luciferase reporter, agonist mode; percent of butyrate response. activation, % at 6.8 µM. actives 80% (n = 3,300);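 active = mean activation over triplicate wells above the hit cutoff derived from the earlier primary screen, cut at about 11% in these data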;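 also: 0% = DMSO low control and 100% = 2 mM sodium butyrate high control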
# LXR ag 2 – LXR agonists, Gal4 luciferase reporter, confirmation, counter-screen for hgDAF-12 agonist project, cell-based, luminescence, HEK293, H. glycines campaign | shares compounds with hgDAF-12 ag | 24 h | activation, % at 6.8 µM | 3,300 tested, under 10 active | AID 743051, 2013;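 active = mean activation of the triplicate above a set limit carried over from the primary screen, none filed active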
# Target sequence (P55055 whole entry, looked up, the tested form may be a part): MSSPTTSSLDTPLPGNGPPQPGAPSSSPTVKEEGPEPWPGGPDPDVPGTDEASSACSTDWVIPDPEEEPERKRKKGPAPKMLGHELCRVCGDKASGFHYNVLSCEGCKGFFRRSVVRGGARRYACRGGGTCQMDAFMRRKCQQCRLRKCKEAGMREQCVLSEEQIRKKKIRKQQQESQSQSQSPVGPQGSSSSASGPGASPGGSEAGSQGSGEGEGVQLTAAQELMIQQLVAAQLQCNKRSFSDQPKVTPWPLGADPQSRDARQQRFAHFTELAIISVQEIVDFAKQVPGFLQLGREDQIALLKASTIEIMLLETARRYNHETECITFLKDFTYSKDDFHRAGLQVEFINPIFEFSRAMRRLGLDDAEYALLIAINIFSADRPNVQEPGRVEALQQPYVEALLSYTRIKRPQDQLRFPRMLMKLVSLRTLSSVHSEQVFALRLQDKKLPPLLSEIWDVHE
# * hit, by the source's call; nt = not tested or not shown.
SMILES,DAX1 inh-1,SMARCA2 activ,ssDAF-12 act,hcDAF12 agonist,hgDAF-12 ag,DAX1 inh-2,hgDAF12 ag,LXR ag 2
O=C(NC(=S)Nc1ccccc1O)c1ccc(Cl)cc1Cl,0.7,2.7,0.7,6.5*,14.3*,0.5,9.3,0.3
O=C(c1ccccc1)c1ccc(N2CCOCC2)c(F)c1,1.6,3.2,-1.5,1.3,16.0*,0.8,13.9*,0.6
Cc1ccc(NC(=O)OCc2cc(-c3ccccc3)on2)cc1,0.3,0.3,-1.3,0.4,1.2,2.8,nt,nt
CCC(CC)c1nnc(NC(=O)C2COc3ccccc3O2)s1 (stereo not given),2.3,-0.5,-0.9,3.0,13.7*,1.6,6.2,0.6
O=C1c2ccccc2C(=O)N1CCc1c[nH]c2ccccc12,3.6*,7.4,0.8,2.0,19.1*,13.4*,12.9*,0.7
O=C(Nc1cccnc1)c1ccc(C(=O)Nc2cccnc2)cc1,-0.3,-1.0,-0.9,-0.2,-0.4,0.5,nt,nt
COc1ccc(-c2nc3c(Cl)cc(C(F)(F)F)cn3c2Cc2cccc(F)c2)cc1OC,-0.9,0.7,-1.3,0.2,1.1,nt,nt,nt
O=C1CCc2cc(NS(=O)(=O)c3ccc([N+](=O)[O-])cc3)cc3c2N1CCC3,0.5,-2.3,-1.0,1.4,-0.4,0.3,nt,nt
CC(C=NNc1ccc([N+](=O)[O-])cn1)=Cc1ccccc1,3.7*,6.4,-0.1,3.3,17.0*,7.5*,16.9*,1.1
CCC(C)[C@@H](C(=O)OC)N(Cc1cn(Cc2ccccc2)nn1)S(=O)(=O)c1ccccc1Br (stereo not given in full),-0.4,-3.0,-1.4,-1.2,-1.5,nt,nt,nt
O=C(Nc1ccc(-c2cn3ccsc3n2)cc1)C1CCCC1,2.6,6.1,0.1,3.1,16.2*,0.7,18.1*,0.7
Cc1ccc(OCC(=O)O/N=C(\N)c2ccccn2)cc1,3.8*,2.8,-0.1,4.2,14.6*,3.1,13.6*,0.4
Cc1cc(C)cc(C(O)c2ncc(-c3cccc(F)c3)[nH]2)c1 (stereo not given),-0.6,-0.3,-0.8,-0.6,1.0,nt,nt,nt
Cc1ccc(-n2ncc3ccccc3c2=O)cc1Cl,2.5,4.0,0.6,5.2,18.6*,4.7*,15.1*,0.6
COc1cccc(OCc2cc(C(=O)N(C)C3CCOCC3)no2)c1,0.0,-0.9,-0.8,4.0,0.7,0.3,nt,nt
Cc1cc2c([nH]c3ccccc32)c(C)n1,-0.2,-1.9,-0.3,-0.7,3.5,3.7,nt,nt
COc1cc(/C=N/O)ccc1OCc1ccc(C(=O)O)cc1,2.4,5.3,0.2,2.6,13.3*,-6.3,15.8*,1.0
COc1ccc(CNc2nc3ccccc3s2)cc1OC,-0.2,-0.1,-1.3,0.6,1.8,-1.1,nt,nt
Cc1cc(C(=O)c2ccccc2)nc2ccccc12,-0.5,-0.2,-1.6,-2.1,-2.4,-0.7,nt,nt
c1ccc(-c2csc(NC3CCCCC3)n2)cc1,2.7,3.4,0.2,3.6,19.7*,1.4,24.5*,1.0
CCSCC(C)(C)n1[nH]c2ccccc2c1=O,0.1,3.5,-1.2,0.4,14.4*,-0.1,-2.2,0.0
CC(=NNc1ccc([N+](=O)[O-])cn1)c1ccccc1,2.3,7.6,0.0,1.1,13.3*,1.1,15.9*,0.6
Cc1[nH]c(=O)[nH]c(=O)c1/C=C/C(=O)O,-0.1,-3.7,-0.9,-2.1,-1.2,1.4,nt,nt
CC1(C)CC(=O)N(CC(=O)N2CCN(Cc3ccccc3)CC2)c2ccccc2S1(=O)=O,0.2,-2.5,-1.8,1.2,3.6,nt,nt,nt
COc1cc(/C=N/NS(=O)(=O)c2ccc3ccccc3c2)ccc1OCc1ccc(C(=O)O)cc1,3.1,1.5,-0.3,2.9,15.5*,-6.7,12.7*,0.8
SMILES,DAX1 inh-1,SMARCA2 activ,ssDAF-12 act,hcDAF12 agonist,hgDAF-12 ag,DAX1 inh-2,hgDAF12 ag,LXR ag 2
C/C(N)=C(/C#N)C(=O)CSc1nnc(-c2ccc3c(c2)OCO3)o1,5.9*,5.5,1.0*,6.0*,18.5*,1.8,12.2*,0.8
Cc1ccc(-c2nc3c4ccccc4ccn3c2Cc2ccccc2)cc1,0.0,-5.6,0.4,3.8,2.3,0.1,nt,nt
N#C/C(=C\c1cccn1S(=O)(=O)c1ccccc1)S(=O)(=O)c1ccc(F)cc1,0.4,-5.2,-0.8,-1.6,-2.5,nt,nt,nt
COC(=O)CN1C(=O)[C@H]2[C@@H](/C=C/c3ccccc3)N3C(=O)CN(CCO)C(=O)[C@@]3(Cc3ccccc3)[C@H]2C1=O,-0.1,-0.4,-1.3,0.2,1.1,1.1,nt,nt
C(=C\c1ccccc1)/C=N/Nc1nc2ccccc2[nH]1,1.0,5.1,-0.2,3.2,15.2*,-0.6,16.8*,0.7
CC1(C(=O)NS(=O)(=O)C2CC2)CCN(C(=O)c2ccccc2C(F)(F)F)C1 (stereo not given),0.6,-3.0,-0.5,1.9,-2.9,nt,nt,nt
O=C1/C(=C/c2ccc(O)cc2)COc2ccccc21,1.2,2.2,-1.1,2.1,15.0*,1.3,11.8*,0.7
CN(c1nc2nonc2nc1NC1CC1)C1CCOC1 (stereo not given),0.7,-2.9,-1.3,-0.6,-3.5,-0.2,nt,nt
CN(C(=O)c1ccc(NC(=O)Cc2ccc(NC(=O)C3CCCN(C(=O)c4ccccc4)C3)cc2)cc1)C1CCCC1 (stereo not given),-2.0,-4.1,-1.4,1.3,2.0,-1.8,nt,nt
COC(=O)C1=C(C)N(C)C(=NCc2ccc(OC)cc2)NC1c1ccc(C(F)(F)F)cc1 (stereo not given),0.0,-4.6,-1.2,0.3,-0.3,nt,nt,nt
O=C(Nc1ccc(Cl)cc1)c1ccc2c(c1)OCO2,2.8,0.7,-0.1,5.6*,13.3*,2.8,20.1*,1.1
CC(O)(c1cccnc1)c1nc(/C=C/c2ccccc2)cs1 (stereo not given),-2.5,-3.1,-2.2,-2.7,-0.2,nt,nt,nt
CC(C)(C)S(=O)N1Cc2ccc(CO)cc2[C@@H]1CCO (stereo not given in full),1.2,-3.9,-1.1,-0.5,0.8,-1.0,nt,nt
Cc1ccc(C(=O)/C=C/c2ccc3c(c2)OCCO3)c(O)c1,0.9,5.2,-0.6,1.2,13.9*,1.3,8.2,0.6

# Source: PubChem BioAssay (The Scripps Research Institute Molecular Screening Center)
